{
  "source": "ChEMBL document CHEMBL3988442",
  "about": "“University of Dundee, Small-Polar-MMV Screening Library” (2021)",
  "note": "About 13,000 (27%) of roughly 48,000 compounds showed an effect of 50% or more. The list shows a part of the results.",
  "data": [
    {"test_system": "Wolbachia pipientis", "experiment": "Anti-Wolbachia Cell-Based Screen", "assay_type": "functional", "set-up": "scale not given: in the data most compounds retested in dose-response had high values", "details": "5 µM", "units": {"Percent Effect": "%"}, "values": [
      {"molecule": "O=C(NCCN1CCOCC1)c1ccc(OCc2ccccc2)nc1", "Percent Effect": -12.09},
      {"molecule": "O=S(=O)(C1CC1)N1CC[C@]2(C[C@@H](OCC3CCOCC3)CO2)C1", "Percent Effect": -13.41},
      {"molecule": "Cn1c(C(=O)N2CCC(C(N)=O)C2)c(Cl)c2ccccc21", "note": "(stereo not drawn)", "Percent Effect": 50.27},
      {"molecule": "CN(CCOCC1CC1)C(=O)Cn1cccc(C(F)(F)F)c1=O", "Percent Effect": 10.84},
      {"molecule": "CC(C)N(CCO)C(=O)C1CCC(=O)N(Cc2ccc(Cl)cc2)C1", "note": "(stereo not drawn)", "Percent Effect": 0.7255},
      {"molecule": "O=C(O)C(F)(F)F.O=C(c1ccncc1)N1CCCC2(COCCN(c3ccccc3)C2)C1", "note": "(stereo not drawn)", "Percent Effect": 3.35},
      {"molecule": "CN(C)C(=O)[C@@H]1C[C@@H]2CCN(C3CCOCC3)C[C@@H]2O1", "Percent Effect": 104.3},
      {"molecule": "CS(=O)(=O)N1CCC(Oc2ccc(C(=O)N3CCSCC3)cc2Cl)CC1", "Percent Effect": 7.501},
      {"molecule": "COc1ccc(NC(=O)Cn2nc(C)c(C)cc2=O)c(OC)c1", "Percent Effect": -17.24},
      {"molecule": "Cc1ccc2nc(-c3cnc(N)nc3)c(C)c(C(=O)N(C)C)c2c1", "Percent Effect": 2.177},
      {"molecule": "CCN1CC[C@@]2(C(=O)N3CCOCC3)CCN(S(=O)(=O)CC)CC[C@@H]12.O=C(O)C(F)(F)F", "Percent Effect": -35.9},
      {"molecule": "O=C(C1CC=CC1)N1CCc2ncnc(-c3ccncc3)c2CC1", "Percent Effect": 8.097},
      {"molecule": "CC1=N[C@@]2(CC[C@@H]3CN(S(=O)(=O)C4CC4)C[C@@H]32)C(=O)N1CC(C)C", "Percent Effect": 6.738},
      {"molecule": "CC(C)(CNc1ccc2ccc(F)cc2n1)NS(C)(=O)=O", "Percent Effect": -16.93},
      {"molecule": "CC(C)COCCC(=O)NCCC(=O)N1CCN(c2ccccn2)CC1", "Percent Effect": 140.4},
      {"molecule": "CC(C)N(C)Cc1cc(=O)n2c(n1)CN(C(=O)c1ccnnc1)CCC2", "Percent Effect": 96.43},
      {"molecule": "CC1=N[C@@]2(CC[C@@H]3CN(CC(C)C)C[C@@H]32)C(=O)N1CC(C)C.O=C(O)C(F)(F)F", "Percent Effect": 10.27},
      {"molecule": "Cc1cc(C(=O)N[C@H]2CC[C@@]3(CCC(=O)N3C)CC2)no1", "Percent Effect": -27.57},
      {"molecule": "c1cnnc(N2CCCC2CNCc2nc(C3CC3)no2)c1", "note": "(stereo not drawn)", "Percent Effect": 6.175},
      {"molecule": "CCc1noc(CN2CCN(C(=O)N(C)C)CC2)n1", "Percent Effect": -9.661},
      {"molecule": "CC1CCN(C(=O)CSCc2noc(C(C)C)n2)CC1", "Percent Effect": -0.6667},
      {"molecule": "Cc1cnc(C(=O)NCC(c2ccc(C)o2)N2CCOCC2)cn1", "note": "(stereo not drawn)", "Percent Effect": -11.84},
      {"molecule": "CCO[C@H]1CC[C@H]2[C@H]1OCCN2CCOCc1ccccc1.O=C(O)C(F)(F)F", "Percent Effect": -37.65},
      {"molecule": "CC(C)CN1C[C@H]2C[C@H](C(=O)NC3CCC3)[C@@H](C1)O2.O=C(O)C(F)(F)F", "Percent Effect": 89.64},
      {"molecule": "O=C(NCc1cccnc1)c1nc2c(s1)CCCN2c1ncccn1", "Percent Effect": -3.859},
      {"molecule": "O=C(NC1CCC1)[C@H]1C[C@@H]2CN(CC3CC3)C[C@H]1O2.O=C(O)C(F)(F)F", "Percent Effect": 120},
      {"molecule": "CNc1ncc(CN(C)Cc2cc3n(n2)CCNC3)cn1", "Percent Effect": 11.28},
      {"molecule": "O=C(C1CC(F)(F)C1)N1C[C@@H]2CN(CC3CC3)CCO[C@@H]2C1.O=C(O)C(F)(F)F", "Percent Effect": 110.9},
      {"molecule": "CN1CCN(Cc2ccccc2CNC(=O)c2ccc(Br)cc2F)CC1", "Percent Effect": 7.367},
      {"molecule": "CO[C@@H]1CO[C@@]2(CCCN(C(=O)N3CCCC3)C2)C1", "Percent Effect": 89.36},
      {"molecule": "CC(C)N1CCCCC1c1nc(N(C)C)ncc1I.Cl", "note": "(stereo not drawn)", "Percent Effect": 76.51},
      {"molecule": "CCc1noc(C)c1C(=O)NCc1c(C)nn(CCOC)c1C", "Percent Effect": -2.688},
      {"molecule": "C=C(C)COc1cccc(C(=O)N(CC)Cc2nc(COC)no2)c1", "Percent Effect": -39.48},
      {"molecule": "COCc1noc(C2(c3ccc(OC)cc3)CCOCC2)n1", "Percent Effect": -14.42},
      {"molecule": "COc1cc(NC(=O)NCc2ccccn2)cc(OC)c1", "Percent Effect": 6.3},
      {"molecule": "CN(Cc1cc(F)cc2cccnc12)CC1CCN(CCO)CC1", "Percent Effect": -1.587},
      {"molecule": "CCNC(=O)[C@@H]1CCCN1[C@@H](C(=O)NC)C1CC1.Cl", "Percent Effect": 7.785},
      {"molecule": "CC(C)Cc1cc(NC(=O)c2ccccc2)n(C)n1", "Percent Effect": 80.95},
      {"molecule": "C=C1C(C)(C)[C@H]2CC[C@]1(C(=O)N1CCC(n3cc(CO)nn3)CC1)C2", "Percent Effect": 93.63},
      {"molecule": "Cc1noc(C)c1CNc1ccc2nc(C3CC3)sc2c1", "Percent Effect": -3.579},
      {"molecule": "CNC(=O)CSc1nc2c(cnn2Cc2ccc(F)cc2)c(=O)[nH]1", "Percent Effect": -13.84},
      {"molecule": "CC(C)N(CC1CCCN(CC(N)=O)C1)C(=O)OC(C)(C)C", "note": "(stereo not drawn)", "Percent Effect": 12.71},
      {"molecule": "Cc1csc(CNC(=O)NCC(O)c2ccc(F)cc2F)n1", "note": "(stereo not drawn)", "Percent Effect": -0.3867},
      {"molecule": "CS(=O)(=O)N1Cc2nccn2CC(CN2CCCC2)C1", "note": "(stereo not drawn)", "Percent Effect": -0.3251},
      {"molecule": "O=C1CC[C@@H]2[C@@H](CCN2S(=O)(=O)C2CC2)N1CC1CC1", "Percent Effect": 105.6},
      {"molecule": "CC1CCCN(C(=O)c2cccc(CS(C)(=O)=O)c2)C1", "note": "(stereo not drawn)", "Percent Effect": -2.941},
      {"molecule": "Cn1c(CN2CCCCC2)nnc1C1CCCN(C(=O)CCC(N)=O)C1", "note": "(stereo not drawn)", "Percent Effect": 11.64},
      {"molecule": "COC(=O)C1CCN(c2cc(C)nc(-c3ccncc3)n2)CC1", "Percent Effect": 111},
      {"molecule": "CC(C)c1noc(CNc2cccc(-c3nnnn3C)c2)n1", "Percent Effect": -7.266},
      {"molecule": "CC[C@H]1CN(C(=O)C(C)(C)C)CC[C@H]1CC(=O)O", "Percent Effect": 0.9693},
      {"molecule": "CCCN1CCC(NCc2cccc(CN3CCOC(C)C3)c2)CC1", "note": "(stereo not drawn)", "Percent Effect": 27.7},
      {"molecule": "CCn1ccnc1CN1CCCN(C(=O)c2cccc(C#N)c2)CC1", "Percent Effect": -3.279},
      {"molecule": "CN(C(=O)c1ccc[nH]1)C1CC(=O)N(Cc2ccccc2)C1=O", "note": "(stereo not drawn)", "Percent Effect": -8.622},
      {"molecule": "COCCc1noc(CN2CCN(c3ccc(OC)cc3)C(=O)C2C)n1", "note": "(stereo not drawn)", "Percent Effect": 97.33},
      {"molecule": "O=S(=O)(c1cccs1)N1CCN2C[C@H](OCC3CC3)C[C@H]2C1", "Percent Effect": 12.99},
      {"molecule": "CCCn1[nH]cc/c1=N\\C(=O)CN1CCc2cnc(CC)nc2C1", "Percent Effect": 1.642},
      {"molecule": "O=C(NCc1ccco1)N1CCCCC1c1nc(-c2ccncc2)no1", "note": "(stereo not drawn)", "Percent Effect": 87.86},
      {"molecule": "Cc1noc(C)c1CCC(=O)N1CCN(CCn2cncn2)CC1", "Percent Effect": -13.84}
    ]}
  ]
}
